# Source: PubChem BioAssay AID1159580 (chemical genetic matrix, 2015)
# About 2,000 (36%) of roughly 5,500 compounds were called active. Another 18% or so got no clear call; they are omitted. The list shows a part of the results. Values without a mark were called inactive. No stated cut-off is given here; in the data, active means normalized growth mostly below about 0.91 (no sharp cut-off); inconclusive means no clear call, values can overlap the other calls; inactive means mostly above about 0.92.
# Assay: chemical genetic growth profiling, strain panel (AID 1159580);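 further: tested at 20 µM; growth read once vehicle control cultures reached saturation at 30 °C; 1 = growth at the plate median or of vehicle wells; lower values mean less growth of the strain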
# Conditions: S. cerevisiae deletion strains, growth OD
# [1] = locus YAL013W, strain DEP1, hits give low values
# [2] = locus YBR229C, strain ROT2, hits give low values
# [3] = locus YDL101C, strain DUN1, hits give low values
# [4] = locus YDR150W, strain NUM1, hits give low values
# [5] = locus YEL061C, strain CIN8, hits give low values
# [6] = locus YGR078C, strain PAC10, hits give low values
# [7] = locus YHR030C, strain SLT2, hits give low values
# [8] = locus YHR087W, strain rtc3, hits give low values
# [9] = locus YJR043C, strain POL32, hits give low values
# [10] = locus YJR075W, strain HOC1, hits give low values
# [11] = locus YLR039C, strain RIC1, hits give low values
# [12] = locus YLR058C, strain SHM2 (second series), hits give low values
# [13] = locus YLR085C, strain ARP6, hits give low values
# [14] = locus YLR262C, strain YPT6, hits give low values
# [15] = locus YML094W, strain GIM5, hits give low values
# [16] = locus YMR219W, strain ESC1, hits give low values
# [17] = locus YMR263W, strain SAP30, hits give low values
# [18] = locus YNL128W, strain TEP1, hits give low values
# [19] = locus YNL153C, strain GIM3, hits give low values
# [20] = locus YNL298W, strain CLA4 (second series), hits give low values
# [21] = locus YNL322C, strain KRE1, hits give low values
# [22] = locus YNR030W, strain Alg12, hits give low values
# [23] = locus YPL055C, strain LGE1, hits give low values
# [24] = locus YPL241C, strain CIN2, hits give low values
# [25] = locus YPR135W, strain CTF4, hits give low values
smiles,measurement,setting,value
COc1ccc2c(c1)CCCN2C(=O)NC(=O)c1c(F)cccc1Cl,normalized growth,[1],1
same,normalized growth,[2],1.01
same,normalized growth,[3],1.04
same,normalized growth,"locus YDL134C, strain PPH21, hits give low values",0.984
same,normalized growth,[4],1.07
same,normalized growth,[5],0.998
same,normalized growth,[6],1.02
same,normalized growth,[7],1.06
same,normalized growth,[8],0.95
same,normalized growth,[9],1.04
same,normalized growth,[10],0.997
same,normalized growth,[11],0.967
same,normalized growth,[12],0.975
same,normalized growth,[13],1
same,normalized growth,[14],0.925
same,normalized growth,[15],0.973
same,normalized growth,[16],0.997
same,normalized growth,[17],1.04
same,normalized growth,[18],1.01
same,normalized growth,[19],1.03
same,normalized growth,[20],1.03
same,normalized growth,[21],0.998
same,normalized growth,[22],1
same,normalized growth,[23],0.98
same,normalized growth,[24],1.02
same,normalized growth,[25],1.05
COc1ccc(C(=O)C2CCNCC2)cc1,normalized growth,[1],0.991
same,normalized growth,[2],0.974
same,normalized growth,[3],0.972
same,normalized growth,[4],1.03
same,normalized growth,[5],1.01
same,normalized growth,[6],0.99
same,normalized growth,"locus YGR229C, strain SMI1, hits give low values",1.01
same,normalized growth,[7],1.06
same,normalized growth,[8],0.974
same,normalized growth,"locus YJL187C, strain SWE1, hits give low values",1
same,normalized growth,[9],1.01
same,normalized growth,[10],1.01
same,normalized growth,"locus YKL190W, strain CNB1, hits give low values",1
same,normalized growth,[11],1
same,normalized growth,[12],0.988
same,normalized growth,[13],1.09
same,normalized growth,[14],0.998
same,normalized growth,[15],0.969
same,normalized growth,[16],0.998
same,normalized growth,[17],1.02
same,normalized growth,[18],0.983
same,normalized growth,[19],1.02
same,normalized growth,[20],0.998
same,normalized growth,[21],1
same,normalized growth,[22],1.01
same,normalized growth,[23],1.01
same,normalized growth,[24],1.07
same,normalized growth,[25],0.995
COc1ccc(CC2CCC(=NOC(=O)c3c(Cl)cccc3Cl)CC2)cc1 (centres undefined),normalized growth,"locus YAR019C, strain CDC15, hits give low values",1.03
same,normalized growth,"locus YBL105C, strain PKC1, hits give low values",1.06 [resistant] (active)
same,normalized growth,"locus YBR135W, strain CKS1, hits give low values",1.04
same,normalized growth,"locus YBR136W, strain MEC1, hits give low values",1.05
same,normalized growth,"locus YBR160W, strain CDC28, hits give low values",1.05
same,normalized growth,"locus YDL017W, strain CDC7, hits give low values",1.04
same,normalized growth,"locus YDL028C, strain MPS1, hits give low values",1.04
same,normalized growth,[3],0.994
same,normalized growth,"locus YDL108W, strain KIN28, hits give low values",1.04
same,normalized growth,"locus YDL132W, strain cdc53, hits give low values",1.01
same,normalized growth,"locus YDL214C, strain PRR2, hits give low values",0.948
same,normalized growth,"locus YDR052C, strain DBF4, hits give low values",0.99
same,normalized growth,"locus YDR054C, strain cdc34, hits give low values",1.02
same,normalized growth,"locus YDR226W, strain ADK1, hits give low values",1.02
same,normalized growth,"locus YDR477W, strain SNF1, hits give low values",0.956
same,normalized growth,"locus YER123W, strain YCK3, hits give low values",0.938
same,normalized growth,"locus YER133W, strain GLC7, hits give low values",0.949
same,normalized growth,"locus YFL009W, strain cdc4, hits give low values",1.02
same,normalized growth,"locus YFL029C, strain CAK1, hits give low values",1.03
same,normalized growth,"locus YFR003C, strain YPI1, hits give low values",1.04
same,normalized growth,"locus YFR019W, strain FAB1, hits give low values",0.971
same,normalized growth,"locus YFR028C, strain CDC14, hits give low values",1
same,normalized growth,"locus YGR040W, strain KSS1, hits give low values",0.957
same,normalized growth,"locus YGR052W, strain FMP48, hits give low values",0.98
same,normalized growth,"locus YGR092W, strain DBF2, hits give low values",1.01
same,normalized growth,[7],0.829 (active)
same,normalized growth,"locus YHR079C, strain IRE1, hits give low values",1
same,normalized growth,"locus YHR082C, strain KSP1, hits give low values",1.03
same,normalized growth,"locus YHR205W, strain SCH9, hits give low values",1
same,normalized growth,"locus YIL147C, strain SLN1, hits give low values",1.04
same,normalized growth,"locus YJL095W, strain BCK1, hits give low values",0.984
same,normalized growth,"locus YJL157C, strain FAR1, hits give low values",0.962
same,normalized growth,"locus YJR016C, strain ILV3, hits give low values",1.01
same,normalized growth,"locus YJR066W, strain TOR1 (second series), hits give low values",0.928
same,normalized growth,"locus YJR066W, strain TOR1, hits give low values",1.06
same,normalized growth,"locus YKL048C, strain ELM1, hits give low values",0.976
same,normalized growth,"locus YKL067W, strain YNK1, hits give low values",0.959
same,normalized growth,"locus YKL101W, strain HSL1, hits give low values",0.966
same,normalized growth,"locus YKL193C, strain SDS22, hits give low values",1.02
same,normalized growth,"locus YKL203C, strain TOR2, hits give low values",1.01
same,normalized growth,"locus YLR113W, strain HOG1, hits give low values",0.854 (active)
same,normalized growth,"locus YLR133W, strain CKI1, hits give low values",0.98
same,normalized growth,"locus YLR403W, strain SFP1, hits give low values",1.01
same,normalized growth,"locus YML070W, strain DAK1, hits give low values",0.953
same,normalized growth,"locus YMR001C, strain CDC5, hits give low values",1.03
same,normalized growth,"locus YMR205C, strain PFK2 (second series), hits give low values",0.962
same,normalized growth,"locus YMR277W, strain FCP1, hits give low values",1.02
same,normalized growth,"locus YNL006W, strain LST8, hits give low values",1.05
same,normalized growth,"locus YNL020C, strain ARK1, hits give low values",0.977
same,normalized growth,"locus YNL161W, strain CBK1, hits give low values",1.05
same,normalized growth,"locus YNL183C, strain NPR1, hits give low values",1.05
same,normalized growth,"locus YNL207W, strain RIO2, hits give low values",1.01
same,normalized growth,"locus YNL222W, strain SSU72, hits give low values",1.06
same,normalized growth,"locus YNL307C, strain MCK1 (second series), hits give low values",0.963
same,normalized growth,"locus YOL078W, strain AVO1, hits give low values",1.03
same,normalized growth,"locus YOL136C, strain PFK27, hits give low values",0.961
same,normalized growth,"locus YOR061W, strain CKA2, hits give low values",0.971
same,normalized growth,"locus YOR119C, strain RIO1, hits give low values",1.03
same,normalized growth,"locus YOR231W, strain MKK1, hits give low values",1.02
same,normalized growth,"locus YOR329C, strain SCD5, hits give low values",1.05
same,normalized growth,"locus YPL031C, strain PHO85, hits give low values",0.952
same,normalized growth,"locus YPL153C, strain RAD53, hits give low values",0.948
same,normalized growth,"locus YPL204W, strain HRR25, hits give low values",0.929
same,normalized growth,"locus YPL209C, strain IPL1, hits give low values",1.04
same,normalized growth,"locus YPL256C, strain CLN2, hits give low values",0.941
same,normalized growth,"locus YPR025C, strain CCL1, hits give low values",1.06 [resistant] (active)
same,normalized growth,"locus YPR106W, strain ISR1, hits give low values",1.04
same,normalized growth,"locus YPR111W, strain DBF20, hits give low values",1.04
same,normalized growth,"strain NNK1, hits give low values",1.03
same,normalized growth,"strain TSCII, hits give low values",1.02
